Only a selection was taken, and hits are over-represented in it overall.
Pf Dd2 inh: qHTS Primary assay for Inhibitors of Plasmodium falciparum Dd2 growth in vitro; P. falciparum Dd2 growth, SYBR Green, 72 h; Potency, µM (highest dose often 28.9 µM), without a hit: top-dose activity, negative = inhibition, actives largely listed as inhibitors; actives 4.3% (n = 120,000); AID 1347417, 2020; active = well fitted inhibition curve with a large enough effect;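 note: plate controls were DMSO vehicle for no effect and reference drug for full effect; nearly all actives have a fitted effect of over 65% in size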
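Readout: SYBR Green fluorescence, 485 nm excitation, 535 nm emission, after ~16 h lysis at 37C. Before that, Dd2-infected red cells (2.5% hematocrit) grew 72 h with compound, 29 uM top final concentration.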
* hit, by the source's call; i = inactive; [ ] = dose if it differs, or a comment. Potency is the fitted concentration of half-maximal effect.

SMILES	Pf Dd2 inh
COc1ccc(S(=O)(=O)N2CC[C@H]3NC(=O)N(Cc4ccccc4)C(=O)[C@H]32)cc1	17%[44.1 µM]
Cc1cccc(CN2CCCC(C(=O)O)CCNC(=O)CC2)c1 (stereo unspecified)	-13%
COc1ccc(Cn2c(C3CCN(C(=O)C4CCCCC4)CC3)n[nH]c2=O)cc1	-7%
COc1ccc(-c2cc3c(ccn3C)c(C(=O)NCc3c(C)cc(C)[nH]c3=O)n2)cc1	-26%[44.1 µM]
CCN(CC)c1cc2c(cc1F)c(=O)c(S(=O)(=O)c1ccccc1)cn2C	-23%
COc1ccc(C(=O)N2CCC(N3C(=O)C4(CCCC4)C3c3ccccc3)CC2)cc1 (stereo unspecified)	-11%
COc1ccc(N(CC(=O)NCCc2ccccc2)S(=O)(=O)c2c(C)nn(C)c2C)cc1	-13%
CN(Cc1ccc(-n2cccn2)cc1)C(=O)CCn1nnnc1CN1CCOCC1	-5%
O=C(NCCc1ccccn1)c1cccnc1OC1CCNCC1	-11%
CCc1ccc(Oc2c(C(F)(F)F)oc3c(CN4CCN(CC)CC4)c(O)ccc3c2=O)cc1	0.1µM*
COc1ccc(C2Cn3nnc(C(=O)Nc4cc(C)ccc4F)c3CO2)cc1 (stereo unspecified)	11µM*
CCCNC(=O)C1c2ccccc2C(=O)N(C2CCCCC2)C12CCCCC2 (stereo unspecified)	i
CCOC(=O)CSc1ccc2nnc(CCNS(=O)(=O)c3ccccc3)n2n1	-10%
O=C(O)C1(Oc2cccc(F)c2)CCN(Cc2ccc(CO)o2)CC1	-3%
COc1ccc(-c2nc(-c3ccccc3)c(-c3ccc(F)cc3)[nH]2)c(OC)c1C	11µM*
Cn1nc(-c2nncn2CC2CC2)c2c1CCNC2	-8%
c1ccc(Nc2cc3c(cn2)CN(Cc2c[nH]c4ccccc24)CCN3)cc1	4.5µM*
CCn1ccc(C(=O)N2CCC3(CC2)NCCc2c3[nH]c3ccccc23)n1	-28%
C[C@@H]1CN(C(=O)NCc2ccco2)C[C@H]1c1nc(-c2ccncc2)no1	4%
CCS(=O)(=O)N1CC[C@H]2C(=O)NCCCCCN(Cc3cccnc3)[C@@H]2C1	19%
CCOC(=O)C1(Cc2ccccc2C(F)(F)F)CCN(Cc2ccccn2)CC1	6.3µM*
CCCCc1ccc(NC(=O)Cn2cccc2-c2nc(-c3ccc4c(c3)OCO4)no2)cc1	20%
Cc1ccc(NC(=O)NCCc2ncc(C)n2C2CCC2)cc1C	-11%
COc1ccc(-n2nc(C(=O)NCCc3ccc(OC)c(OC)c3)c3c4ccccc4n(C)c3c2=O)cc1	3.2µM*
Cc1ccc2nc(Cl)c3cc(C(=O)N4CCCCC4)sc3c2c1	-26%
SMILES	Pf Dd2 inh
Cn1nccc1C(=O)N1CC(CNC(=O)c2ccccc2)C2(C1)CN(c1ccccc1)C2 (stereo unspecified)	13µM*
c1ccc(-c2noc(-c3cncnc3Nc3ccc4c(c3)OCCO4)n2)cc1	i
c1cnc(-c2nc(C3CCNC3)no2)cn1 (stereo unspecified)	32%[5.79 µM]
COC[C@H]1CCCN1C(=O)CC[C@@H]1CNC(=O)[C@@H]2C[C@H](NCc3ccc(OC)cc3)CN12	i
O=C(CC1CCCC1)NCCC1CCN(C(=O)Nc2ccc(F)cc2)CC1	i
O=C(NC1CCS(=O)(=O)C1)C1CCCCC(=O)N1Cc1ccccc1 (stereo unspecified)	20%
O=C(NC1CC1)c1ccccc1OC1CN(Cc2ccc(F)cc2F)C1	-20%
COc1ccccc1-c1[nH]nc2ncc(-c3ccccc3C)nc12	13µM*
COc1ccc(CCNC(=O)c2c(Nc3ccccc3C)sc(C(=O)c3ccccc3)c2N)cc1OC	i
Cc1ccc(NC(=O)c2cc(-c3ccc[nH]3)n[nH]2)cc1F	-5%
CC(NC(=O)Cc1cccn1-c1ccc(Cl)cc1)c1ccccn1 (stereo unspecified)	-14%
CN1C(=O)CCCCC1C(=O)N1CCCC1 (stereo unspecified)	i
CN1CCC(N(C)CC2CCCN(CCc3ccc(F)cc3)C2)CC1 (stereo unspecified)	8.9µM*
C#CCNC(=O)C1CCc2nnc(-c3ccc(Cl)nc3)n21 (stereo unspecified)	33%
COc1ccc(NC(=O)NC[C@H]2C[C@@H]3CCN2C[C@@H]3c2cc(-c3ccccc3Br)nc(C)n2)cc1	i
Cc1nc(-c2ccc(C(C)N3CCCCC3)cc2)c(Cl)c(=O)[nH]1 (stereo unspecified)	-18%
CC(c1cccs1)N(C)C(=O)C1CC1 (stereo unspecified)	4%[44.1 µM]
COc1cccc(CN2CCN3C(=O)N(C)C[C@H]3C2)n1	31%[44.1 µM]
O=C(Nc1cc(F)cc(F)c1)N1CCC(Oc2ncccc2C(=O)N2CCOCC2)C1 (stereo unspecified)	i
O[C@@H]1CCN(c2nccc(C3(c4ccccc4Cl)CCNCC3)n2)C1	-17%
COc1ccc(CN[C@@H]2C=C[C@@H](c3c(C)nn(-c4ccccc4)c3C)C2)cc1	6.3µM*
CCc1cc(=O)n(CC(=O)Nc2ccc(F)c(Cl)c2)c(N2CCOCC2)n1	i
COc1ccc(NC(=O)c2ccc3c(c2)sc2nc(-c4ccc(OC)cc4)cn23)cc1	i
CCOc1ccc(CCNC(=O)c2ccc3c(c2)N(Cc2ccccc2)C(=O)c2ccccc2S3=O)cc1OCC (stereo unspecified)	i
CCOc1ccc(CCNC(=O)C2CCN(Cc3nc(-c4ccc(OC)c(OC)c4)oc3C)CC2)cc1OCC	i
SMILES	Pf Dd2 inh
Cc1c(-c2cc(C(=O)N3CC[C@](C)(O)[C@@H](O)C3)no2)cnn1C	-2%
Cc1oc2c(c1C(=O)NCCc1ccncc1)CN(C)CC2	-19%
COc1ccc(-c2cc(C(C)=O)c(C)n2CCC(=O)NCc2ccccc2OC)cc1	-13%
Cc1noc(-c2ccc(C(C)(C)C)cc2)c1C(=O)NCCOc1ccccc1	-9%
CSCCc1nc(Cn2cccnc2=O)n(-c2ccccc2C(=O)O)n1	12%
O=C(CC1CCOCC1)N1CCc2ccccc21	-1%
Cn1cccc1CN1CCCN(S(=O)(=O)c2ccccc2)CCC(=O)NCC1	-28%
Cn1cc(C(=O)NCCc2ccc(Cl)cc2)c(=O)c2cc(S(=O)(=O)N3CCCCC3)ccc21	64%
O=C1NC(=NC2CCCC2)C2(CCN([S+](=O)([O-])c3cccc(C(F)(F)F)c3)C2)N1c1cccnc1 (stereo unspecified)	-13%
COc1cccc(C(=O)Nc2cccc(-c3nnc4n3CCCC4)c2)c1	5.6µM*
Cc1ccn(CC(=O)N(C)C2CCc3nn(CC4CC4)c(=O)n3CC2)n1 (stereo unspecified)	22%
Cc1cc(C)c(CNC(=O)c2cc(-c3cccc4[nH]ccc34)cc3ncn(C)c23)c(=O)[nH]1	i
CC(C)NC[C@H]1O[C@@H]2C[C@@H](CC(=O)NCc3nccn3C)O[C@@H]2[C@@H]1O	i
COc1cccc(CNC(=O)[C@@H]2C[C@@H](O)CN2C2CCN(C(=O)c3ccco3)CC2)c1	i
Cc1cccc(-c2nc(C3CC(=O)N(c4ccc(F)c(Cl)c4)C3)no2)c1 (stereo unspecified)	55%
OC1(c2csc(CN3CCN(c4ccccn4)CC3)n2)CCN(Cc2ccc(F)cc2)CC1	5µM*
Cc1cc(C)cc(NC(=O)CSc2nc(-c3cccc(Cl)c3)nc3c2Cc2c(CO)cnc(C)c2O3)c1	-26%
O=C(Nc1cccc(NC(=O)c2ccccc2F)c1)c1ccccc1	25%
O[C@@H]1CCN(Cc2nc(C3(O)CCN(C4CCOCC4)CC3)cs2)C1	9%[44.1 µM]
